Measured values reported in PubChem BioAssay (Tox21).
Records with an inconclusive call do not appear. Entries that show only a call come without a potency. A number with no mark means an inactive call. Calls of active or inactive are those of the source. Calls follow the shape of the dose curve; as a rule, active = well fitted curve in the direction sought with a large enough effect in the repeat runs; inconclusive = weak or mixed curves; inactive = no such curve, though single readings can be large; an effect the other way counts as inactive or inconclusive.

Experiments:
[1] = target: Cytochrome P450 2D6 (Homo sapiens) (UniProt P10635); experiment: Cytochrome P450 Family 2 Subfamily D Member 6 (CYP2D6) small molecule antagonists: luciferase reporter qHTS assay (AID 1671196); also: nearly all actives have a fitted effect of over 50% in size; also: potency is read from the fitted curve at half-maximal effect; as to activity change, negative = inhibition: series mostly up to about 120 µM
Cytochrome P450 2D6 (Homo sapiens), sequence (P10635 whole entry, looked up): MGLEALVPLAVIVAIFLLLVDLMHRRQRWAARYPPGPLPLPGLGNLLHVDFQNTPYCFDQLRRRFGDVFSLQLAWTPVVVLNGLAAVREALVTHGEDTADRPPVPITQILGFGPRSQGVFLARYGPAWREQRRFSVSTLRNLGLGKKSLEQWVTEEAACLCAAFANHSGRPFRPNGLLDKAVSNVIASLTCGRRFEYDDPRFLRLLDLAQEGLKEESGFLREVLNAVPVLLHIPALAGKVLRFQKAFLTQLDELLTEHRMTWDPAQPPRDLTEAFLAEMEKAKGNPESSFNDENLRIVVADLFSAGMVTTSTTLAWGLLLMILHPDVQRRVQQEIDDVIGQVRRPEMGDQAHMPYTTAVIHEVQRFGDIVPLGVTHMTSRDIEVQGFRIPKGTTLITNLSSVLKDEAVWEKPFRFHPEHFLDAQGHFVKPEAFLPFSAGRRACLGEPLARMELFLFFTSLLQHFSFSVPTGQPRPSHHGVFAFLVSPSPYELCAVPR
Method in brief: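 Cell-free P450-Glo system: CYP2D6 with proluciferin substrate was pre-incubated with compound for 10 min, then reacted with NADPH regeneration for 1 h at room temperature. Luciferin product was detected after 20 min, and data were reported as relative luminescence units.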

[2] = target: Cytochrome P450 2C9 (Homo sapiens) (UniProt P11712); experiment: Cytochrome P450 Family 2 Subfamily C Member 9 (CYP2C9) small molecule antagonists: luciferase reporter qHTS assay (AID 1671198); also: nearly all actives have a fitted effect of over 50% in size; also: potency is read from the fitted curve at half-maximal effect; as to activity change, negative = inhibition: series mostly up to about 120 µM
Cytochrome P450 2C9 (Homo sapiens), sequence (P11712 whole entry, looked up): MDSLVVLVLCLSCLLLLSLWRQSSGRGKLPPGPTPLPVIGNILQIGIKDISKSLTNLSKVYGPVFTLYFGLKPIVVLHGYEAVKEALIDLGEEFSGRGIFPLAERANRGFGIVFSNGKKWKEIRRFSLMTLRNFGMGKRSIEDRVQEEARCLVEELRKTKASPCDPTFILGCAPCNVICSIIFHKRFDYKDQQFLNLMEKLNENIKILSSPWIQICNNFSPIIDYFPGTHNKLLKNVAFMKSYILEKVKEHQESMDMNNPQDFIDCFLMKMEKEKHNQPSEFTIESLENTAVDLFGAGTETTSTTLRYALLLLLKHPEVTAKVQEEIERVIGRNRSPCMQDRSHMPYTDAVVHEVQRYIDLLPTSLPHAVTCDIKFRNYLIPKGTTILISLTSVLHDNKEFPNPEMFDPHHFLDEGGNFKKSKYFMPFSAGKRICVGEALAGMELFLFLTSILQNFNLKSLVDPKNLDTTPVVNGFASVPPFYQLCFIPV
Method in brief: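 Enzyme-substrate mix preincubated with compound 10 min at room temperature; reaction started with NADPH regeneration solution, 1 h 37C. Luminescent luciferin product read after 20 min detection reagent.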

[3] = target: Cytochrome P450 1A2 (Homo sapiens) (UniProt P05177); experiment: Cytochrome P450 Family 1 Subfamily A Member 2 (CYP1A2) small molecule antagonists: luciferase reporter qHTS assay (AID 1671199); also: nearly all actives have a fitted effect of over 50% in size; also: potency is read from the fitted curve at half-maximal effect; as to activity change, negative = inhibition: series mostly up to about 120 µM
Cytochrome P450 1A2 (Homo sapiens), sequence (P05177 whole entry, looked up): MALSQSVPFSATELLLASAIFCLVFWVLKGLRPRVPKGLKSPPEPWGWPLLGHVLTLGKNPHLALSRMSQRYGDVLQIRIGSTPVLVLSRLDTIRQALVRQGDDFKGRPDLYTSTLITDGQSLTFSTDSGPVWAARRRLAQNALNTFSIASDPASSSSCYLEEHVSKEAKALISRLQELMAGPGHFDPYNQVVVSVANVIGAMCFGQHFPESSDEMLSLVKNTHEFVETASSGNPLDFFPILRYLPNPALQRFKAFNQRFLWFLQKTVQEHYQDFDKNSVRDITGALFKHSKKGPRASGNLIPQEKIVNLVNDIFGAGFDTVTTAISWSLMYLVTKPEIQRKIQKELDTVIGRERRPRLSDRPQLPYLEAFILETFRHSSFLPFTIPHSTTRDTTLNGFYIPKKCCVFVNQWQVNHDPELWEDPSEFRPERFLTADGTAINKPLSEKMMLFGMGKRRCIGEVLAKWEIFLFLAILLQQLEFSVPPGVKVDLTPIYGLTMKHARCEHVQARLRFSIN
Method in brief: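 P450-Glo CYP1A2 enzyme–proluciferin substrate mix with compound 10 min at room temperature, then NADPH regeneration 1 h at room temperature. Luciferin detection reagent added, luminescence read after 20 min; furafylline positive control.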

[4] = target: Voltage-gated inwardly rectifying potassium channel KCNH2 (Homo sapiens) (UniProt Q12809); experiment: Human Ether-a-go-go-Related Gene (hERG) channel small molecule antagonists: fluorescence cell-based qHTS assay (AID 1671200);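 also: hERG-expressing U2OS cells given a thallium stimulus after FluxOR II dye loading; series mostly up to about 77 µM; nearly all actives have a fitted effect of over 50% in size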
Voltage-gated inwardly rectifying potassium channel KCNH2 (Homo sapiens), sequence (Q12809 whole entry, looked up): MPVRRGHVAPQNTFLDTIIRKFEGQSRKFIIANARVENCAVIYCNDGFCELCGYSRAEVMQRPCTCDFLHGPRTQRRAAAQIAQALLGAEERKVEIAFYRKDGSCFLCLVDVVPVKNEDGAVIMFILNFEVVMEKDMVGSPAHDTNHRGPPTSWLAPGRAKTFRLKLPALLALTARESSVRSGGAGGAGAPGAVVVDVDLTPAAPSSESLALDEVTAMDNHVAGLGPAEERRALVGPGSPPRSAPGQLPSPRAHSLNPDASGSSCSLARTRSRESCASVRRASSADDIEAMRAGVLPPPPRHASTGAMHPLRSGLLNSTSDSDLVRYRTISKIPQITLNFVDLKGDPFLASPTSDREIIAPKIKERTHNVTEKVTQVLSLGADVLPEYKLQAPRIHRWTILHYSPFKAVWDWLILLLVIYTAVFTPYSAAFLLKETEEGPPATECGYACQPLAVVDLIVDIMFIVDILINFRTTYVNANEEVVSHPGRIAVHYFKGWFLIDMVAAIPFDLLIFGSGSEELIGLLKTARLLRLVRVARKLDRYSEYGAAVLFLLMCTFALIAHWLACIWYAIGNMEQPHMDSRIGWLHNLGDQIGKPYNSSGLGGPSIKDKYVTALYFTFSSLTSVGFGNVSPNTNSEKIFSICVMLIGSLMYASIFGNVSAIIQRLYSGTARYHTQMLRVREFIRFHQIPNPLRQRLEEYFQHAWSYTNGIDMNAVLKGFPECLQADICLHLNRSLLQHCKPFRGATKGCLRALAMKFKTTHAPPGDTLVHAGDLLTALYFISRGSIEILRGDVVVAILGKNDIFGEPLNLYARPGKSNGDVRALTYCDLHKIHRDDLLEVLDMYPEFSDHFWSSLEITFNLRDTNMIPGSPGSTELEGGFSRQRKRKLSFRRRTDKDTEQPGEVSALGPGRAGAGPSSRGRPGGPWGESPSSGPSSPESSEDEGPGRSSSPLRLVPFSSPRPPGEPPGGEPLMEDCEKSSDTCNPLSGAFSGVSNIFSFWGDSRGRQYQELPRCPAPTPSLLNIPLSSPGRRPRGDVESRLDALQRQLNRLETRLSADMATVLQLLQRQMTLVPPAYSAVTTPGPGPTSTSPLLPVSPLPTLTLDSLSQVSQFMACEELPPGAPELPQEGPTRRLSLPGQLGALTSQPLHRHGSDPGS
Method in brief: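 hERG-U2OS cells plated overnight at 37 C, loaded with FluxOR II dye 1 h at RT in dark; after 10 min, thallium stimulus added. Fluorescence (480/540 nm) read kinetically for 2 min at 1 s intervals.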

[5] = target: Cytochrome P450 3A4 (Homo sapiens) (UniProt P08684); experiment: Cytochrome P450 Family 3 Subfamily A Member 4 (CYP3A4) small molecule antagonists: luciferase reporter qHTS assay (AID 1671201); also: nearly all actives have a fitted effect of over 50% in size; also: potency is read from the fitted curve at half-maximal effect; as to activity change, negative = inhibition: series mostly up to about 120 µM
Cytochrome P450 3A4 (Homo sapiens), sequence (P08684 whole entry, looked up): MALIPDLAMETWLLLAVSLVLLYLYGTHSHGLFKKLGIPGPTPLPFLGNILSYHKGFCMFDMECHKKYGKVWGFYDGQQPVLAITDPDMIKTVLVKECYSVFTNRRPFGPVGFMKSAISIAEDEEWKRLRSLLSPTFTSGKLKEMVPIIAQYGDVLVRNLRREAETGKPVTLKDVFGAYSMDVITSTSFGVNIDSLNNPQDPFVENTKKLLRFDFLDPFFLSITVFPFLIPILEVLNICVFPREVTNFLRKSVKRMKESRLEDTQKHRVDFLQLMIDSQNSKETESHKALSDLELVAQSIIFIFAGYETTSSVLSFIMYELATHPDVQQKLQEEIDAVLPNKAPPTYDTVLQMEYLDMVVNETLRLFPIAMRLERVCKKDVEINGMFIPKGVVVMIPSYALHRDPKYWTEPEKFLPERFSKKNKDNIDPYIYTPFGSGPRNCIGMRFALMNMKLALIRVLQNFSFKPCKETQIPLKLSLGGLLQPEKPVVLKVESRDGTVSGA
Method in brief: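 P450-Glo CYP3A4 luminescent assay: compounds preincubated 10 min at room temperature with enzyme and proluciferin substrate, NADPH regeneration added, 1 h room-temperature reaction, stopped with luciferin detection reagent; luminescence read after 20 min. Ketoconazole positive control.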

[6] = target: Cytochrome P450 2C19 (Homo sapiens) (UniProt P33261); experiment: Cytochrome P450 Family 2 Subfamily C Member 19 (CYP2C19) small molecule antagonists: luciferase reporter qHTS assay (AID 1671197); also: nearly all actives have a fitted effect of over 65% in size; also: potency is read from the fitted curve at half-maximal effect; as to activity change, negative = inhibition: series mostly up to about 120 µM
Cytochrome P450 2C19 (Homo sapiens), sequence (P33261 whole entry, looked up): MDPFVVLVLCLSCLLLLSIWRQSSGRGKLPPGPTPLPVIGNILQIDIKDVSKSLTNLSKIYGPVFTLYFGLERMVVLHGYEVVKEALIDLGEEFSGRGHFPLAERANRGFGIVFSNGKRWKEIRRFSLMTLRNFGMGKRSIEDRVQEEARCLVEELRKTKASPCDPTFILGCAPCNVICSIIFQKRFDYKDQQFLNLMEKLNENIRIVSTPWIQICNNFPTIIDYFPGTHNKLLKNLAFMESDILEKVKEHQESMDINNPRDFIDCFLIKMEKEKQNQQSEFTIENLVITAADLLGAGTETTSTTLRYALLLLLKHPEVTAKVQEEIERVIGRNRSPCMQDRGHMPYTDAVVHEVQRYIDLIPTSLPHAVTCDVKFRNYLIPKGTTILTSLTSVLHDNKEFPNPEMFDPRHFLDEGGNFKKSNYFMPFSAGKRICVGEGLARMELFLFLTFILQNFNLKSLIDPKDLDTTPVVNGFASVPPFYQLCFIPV
Method in brief: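 First, compounds are pinned into enzyme-substrate mix and held 10 min at room temperature. Second, NADPH regeneration solution is added and plates incubate 1 h at 37C. Third, detection reagent is added and luminescence read after 20 min.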

CCCCCCCCCCCBr
Potency [1]: inactive | Potency [2]: inactive | Potency [3]: inactive | Potency [4]: inactive | Potency [5]: inactive

CCCCS
Potency [1]: inactive | Potency [2]: inactive | Potency [4]: inactive

CCCCCCCCC1CO1 (configuration not stated)
Potency [1]: inactive | Potency [2]: inactive | Potency [3]: inactive | Potency [4]: inactive | Potency [5]: inactive

CCOCCOCCOC(C)=O
Potency [1]: inactive | Potency [2]: inactive | Potency [3]: inactive | Potency [4]: inactive

CCCc1ncc(C(=O)O)s1
Potency [1]: inactive | Potency [2]: inactive | Potency [3]: inactive

CC(=O)Oc1ccc(C(C)=O)cc1
Potency [1]: inactive | Potency [2]: inactive | Potency [3]: 33 µM (active) | Potency [4]: inactive | Potency [5]: inactive

N#CC1(N)CCCCC1
Potency [1]: inactive | Potency [2]: inactive | Potency [3]: inactive | Potency [4]: inactive | Potency [5]: inactive

c1cc2ccc3ccc4ccc5cccc6c(c1)c2c3c4c56
activity change, negative = inhibition [1]: 0.702% [at 4.07 µM] | activity change, negative = inhibition [2]: -14.6% [at 4.07 µM] | Potency [3]: 0.2 µM (active) | activity change, negative = inhibition [4]: 0.437% [at 2.72 µM]

c1coc(Cn2cccc2)c1
Potency [1]: inactive | Potency [2]: inactive | Potency [3]: inactive | Potency [4]: inactive | Potency [5]: inactive

NNC(=O)OCc1ccccc1
Potency [1]: inactive | Potency [2]: 56.4 µM (active) | Potency [3]: 15.9 µM (active) | Potency [4]: inactive | Potency [5]: inactive

CC[N+](C)(CC)CC
Potency [1]: inactive | Potency [2]: inactive | Potency [3]: inactive | Potency [4]: inactive | Potency [5]: inactive

CC(=O)O[C@@H]1CC2C3CCc4cc(OC(=O)c5ccccc5)ccc4C3CCC2(C)[C@H]1OC(C)=O (some centres not stated)
Potency [1]: inactive | Potency [2]: 11 µM (active) | Potency [3]: inactive | Potency [5]: inactive

CC(C)C(C)C
Potency [1]: inactive | Potency [2]: inactive | Potency [3]: inactive | Potency [4]: inactive | Potency [5]: inactive

CC(C)(C)NCC(O)COc1cccc2c1CCC(=O)N2 (configuration not stated)
Potency [1]: inactive | Potency [2]: inactive | Potency [4]: inactive | Potency [5]: inactive

O=C1Nc2ccccc2C1=O
Potency [1]: inactive | Potency [2]: inactive | Potency [3]: 39.6 µM (active) | Potency [4]: inactive | Potency [5]: inactive

CC(C)(C)C(=O)CC(=O)C(C)(C)C
Potency [1]: inactive | Potency [2]: inactive | Potency [3]: inactive | Potency [4]: inactive | Potency [5]: inactive

CC(C)(C)c1ccc(C(=O)CCCCl)cc1
Potency [1]: inactive | Potency [2]: inactive | Potency [3]: 12.3 µM (active) | Potency [4]: inactive | Potency [5]: inactive

CSC(=O)c1cccc2nnsc12
Potency [1]: 35.6 µM (active) | Potency [2]: 7.96 µM (active) | Potency [3]: 0.71 µM (active) | Potency [4]: inactive | Potency [5]: inactive

C/C(Cl)=C/CCl
Potency [1]: inactive | Potency [2]: inactive | Potency [3]: inactive | Potency [4]: inactive | Potency [5]: inactive

CCCCCCCC(=O)N(C)C
Potency [1]: inactive | Potency [2]: inactive | Potency [3]: inactive | Potency [4]: inactive

COC(=O)c1cc(Cl)c(NC(C)=O)cc1OC
Potency [1]: inactive | Potency [2]: inactive | Potency [3]: 2.45 µM (active) | Potency [4]: inactive | Potency [5]: inactive

COC(=O)C(c1ccccc1Cl)N1CCc2sccc2C1 (configuration not stated)
Potency [1]: 17.4 µM (active) | Potency [2]: 17.4 µM (active) | Potency [3]: 15.5 µM (active) | Potency [4]: inactive

Cc1cc(O)c(Cl)cc1C
Potency [1]: inactive | Potency [2]: inactive | Potency [3]: 25.2 µM (active) | Potency [4]: inactive | Potency [5]: inactive

CCc1ncc(C)[nH]1
Potency [1]: inactive | Potency [2]: inactive | Potency [4]: inactive | Potency [5]: inactive

CCCCCC(CC)OC(=O)CCCOc1ccc(Cl)cc1Cl (configuration not stated)
Potency [1]: inactive | Potency [2]: 28.2 µM (active) | Potency [3]: 35.5 µM (active) | Potency [5]: inactive

CC(C)(C)OC=O
Potency [1]: inactive | Potency [2]: inactive | Potency [4]: inactive | Potency [5]: inactive

COC(=O)c1ccc(NC(C)=O)cc1OC
Potency [1]: inactive | Potency [2]: inactive | Potency [3]: 11.5 µM (active) | Potency [4]: inactive

CC(C)C[P+](C)(CC(C)C)CC(C)C
Potency [1]: 0.568 µM (active) | Potency [2]: inactive | Potency [4]: inactive

C/C(=N\O)c1ccc(OCC(=O)N2CCCCC2)cc1
Potency [5]: inactive

COCc1nnc(-c2ccc[n+]([O-])c2)n1-c1c(Cl)c(Cl)cc2[nH]c(=O)c(=O)[nH]c12
Potency [1]: inactive | Potency [2]: inactive | Potency [4]: inactive | Potency [5]: 6.33 µM (active)

CC(=O)OC/C=C(/C)CCC=C(C)C
Potency [6]: inactive | Potency [2]: inactive | Potency [3]: inactive | Potency [4]: inactive | Potency [5]: inactive

CCO/C=C1\N=C(c2ccccc2)OC1=O
Potency [6]: 79.4 µM (active) | Potency [3]: 35.5 µM (active) | Potency [4]: inactive

CCCCOCCCC
Potency [6]: inactive | Potency [2]: inactive | Potency [4]: inactive | Potency [5]: inactive

CCCCC(CC)COC(=O)CC#N (configuration not stated)
Potency [6]: 39.9 µM (active) | Potency [2]: 31.7 µM (active) | Potency [3]: 35.6 µM (active) | Potency [4]: inactive | Potency [5]: 39.9 µM (active)

CC(=O)/C=C/C=C1/C2CCC(C2)C1(C)C (configuration not stated)
Potency [3]: 21.9 µM (active) | Potency [4]: inactive

CCC(C)c1nccnc1OC (configuration not stated)
Potency [1]: inactive | Potency [2]: inactive | Potency [5]: inactive

NNC(=O)CCCCC(=O)NN
Potency [3]: 31.7 µM (active) | Potency [4]: inactive

Cc1cc(C)c(N)c(Cl)c1
Potency [1]: inactive | Potency [3]: 2.83 µM (active) | Potency [4]: inactive | Potency [5]: inactive

CCOC(=O)[C@H](CCc1ccccc1)N[C@H]1CS[C@H](c2cccs2)CN(CC(=O)O)C1=O
Potency [2]: inactive | Potency [3]: inactive | Potency [4]: inactive

CCCCCCCCCCCCCC(=O)OCC
Potency [1]: inactive | Potency [2]: inactive | Potency [4]: inactive | Potency [5]: inactive

COCCCOc1cc(C[C@@H](C[C@H](N)[C@@H](O)C[C@H](C(=O)NCC(C)(C)C(N)=O)C(C)C)C(C)C)ccc1OC
Potency [6]: inactive | Potency [2]: inactive | Potency [3]: inactive | Potency [4]: inactive

C/C=C/C(=O)CCCC
Potency [1]: inactive | Potency [3]: inactive | Potency [4]: inactive | Potency [5]: 56.4 µM (active)

CC1=C(O)C(=O)CO1
Potency [1]: inactive | Potency [3]: inactive | Potency [4]: inactive | Potency [5]: inactive

CC(C)C(=O)Nc1cccc(C2CN3CCSC3=N2)c1 (configuration not stated)
Potency [6]: inactive | Potency [3]: inactive | Potency [4]: inactive

CCCC(=O)C(CC)Sc1ccoc1C (configuration not stated)
Potency [1]: inactive | Potency [4]: inactive

CC12CCCC=C1C(=O)OC2=O (configuration not stated)
Potency [1]: inactive | Potency [4]: inactive | Potency [5]: inactive

COc1ccc(Cl)cc1C
Potency [1]: inactive | Potency [2]: 84.7 µM (active) | Potency [4]: inactive | Potency [5]: inactive

CC(C)(O)CCCC1=CCC(C=O)CC1 (configuration not stated)
Potency [6]: 10.7 µM (active) | Potency [2]: 60.2 µM (active) | Potency [3]: 38 µM (active) | Potency [4]: inactive | Potency [5]: 67.5 µM (active)

C=CCn1cc[n+](C)c1
Potency [6]: inactive | Potency [2]: inactive | Potency [5]: inactive

O=C(O)Cc1ccccc1Oc1ccc(Cl)cc1Cl
Potency [6]: inactive | Potency [2]: 38.9 µM (active) | Potency [3]: inactive | Potency [4]: inactive | Potency [5]: inactive

CCCCCCCCCCCCCCCC/C=C/C1CC(=O)OC1=O (configuration not stated)
Potency [6]: 27.4 µM (active) | Potency [4]: inactive | Potency [5]: 15.4 µM (active)

BrCCOc1ccccc1
Potency [1]: 56.6 µM (active) | Potency [2]: inactive | Potency [5]: inactive

CN(C)c1cc(NC(=O)CNC(C)(C)C)c(O)c2c1C[C@H]1C[C@H]3[C@H](N(C)C)C(=O)C(C(N)=O)=C(O)[C@@]3(O)C(=O)C1=C2O
Potency [6]: 21.9 µM (active) | Potency [4]: inactive | Potency [5]: inactive

O=S(=O)(O)c1ccc(Cl)cc1
Potency [6]: 55.3 µM (active) | Potency [2]: inactive | Potency [3]: inactive | Potency [4]: inactive | Potency [5]: inactive

CCC(=O)OCCOc1ccccc1
Potency [1]: inactive | Potency [2]: inactive | Potency [5]: inactive

CC(CN1CC(=O)NC(=O)C1)N1CC(=O)NC(=O)C1 (configuration not stated)
Potency [6]: inactive | Potency [2]: inactive | Potency [3]: inactive | Potency [4]: inactive | Potency [5]: inactive

CC(CC(=O)Cl)CC(C)(C)C (configuration not stated)
Potency [1]: inactive | Potency [4]: inactive | Potency [5]: inactive

Cc1ccc(N)nc1
Potency [6]: inactive | Potency [2]: inactive | Potency [5]: inactive

Nc1cc(S(=O)(=O)O)ccc1O
Potency [2]: inactive | Potency [3]: inactive | Potency [4]: inactive

CC/C=C/CCCCCCCCCCOC(C)=O
Potency [1]: inactive | Potency [2]: inactive | Potency [4]: inactive | Potency [5]: inactive

COC(C)(C)CC(C)=O
Potency [1]: inactive | Potency [3]: inactive | Potency [4]: inactive | Potency [5]: inactive

O=C(O)CCCCCCCCCC(=O)O
Potency [6]: inactive | Potency [2]: inactive | Potency [3]: inactive | Potency [4]: inactive

Cc1ccc2cccnc2c1
Potency [6]: inactive | Potency [2]: inactive | Potency [3]: 39.6 µM (active) | Potency [4]: inactive | Potency [5]: inactive

CC(C)(Sc1cc(C(C)(C)C)c(O)c(C(C)(C)C)c1)Sc1cc(C(C)(C)C)c(O)c(C(C)(C)C)c1
Potency [4]: inactive

CCCCCCCCS(=O)(=O)O
Potency [1]: inactive | Potency [3]: inactive | Potency [4]: inactive | Potency [5]: inactive

COC(=O)c1ccc(C(=O)O)cc1
Potency [3]: inactive | Potency [4]: inactive | Potency [5]: inactive
